A selection: hits, their analogues and other compounds. The true share with any hit is near 3.1%.
SARS 3CLpro inh = SARS-CoV 3CLpro protease inhibition. hit rate 0.14% among 290,000. inhibition, % at 6 µM. P0C6X7. recombinant SARS-CoV 3CLpro, quenched FRET peptide cleavage; in the data active = inhibition above about 12%
BioA inh-1 = inhibitors of Mycobacterium tuberculosis BioA enzyme; purified M. tuberculosis BioA enzyme, plate reader; inhibition, % at 9.99 µM; hit rate 0.096% among 360,000; in the data active = inhibition above about 40%; inconclusive = no clear call, values can overlap the other calls
FBA Mtb inh = inhibitors of M. tuberculosis fructose-bisphosphate aldolase; P9WQA3; purified M. tuberculosis FBA, fluorescence read-out; inhibition, % at 1 µM; hit rate 2.3% among 360,000; in the data active = inhibition above about 27%;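 note: 0% = vehicle and 100% = reference inhibitor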
Target sequence (P9WQA3 whole entry, looked up): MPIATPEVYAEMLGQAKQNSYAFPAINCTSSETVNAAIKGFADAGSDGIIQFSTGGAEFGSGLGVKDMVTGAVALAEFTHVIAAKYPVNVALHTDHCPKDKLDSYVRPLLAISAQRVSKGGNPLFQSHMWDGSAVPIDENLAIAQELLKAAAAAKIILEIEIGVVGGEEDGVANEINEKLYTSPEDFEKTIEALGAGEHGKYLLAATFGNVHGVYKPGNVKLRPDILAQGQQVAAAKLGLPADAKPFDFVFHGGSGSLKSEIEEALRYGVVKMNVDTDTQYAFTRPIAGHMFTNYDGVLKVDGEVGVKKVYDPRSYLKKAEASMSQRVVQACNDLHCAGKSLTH
GDH-TPI counter-1 = counter-screen for M. tuberculosis FBA inhibitors: GDH-TPI coupled enzymes. GDH-TPI coupled enzyme counterscreen, NADH absorbance. inhibition, % at 4.8 µM. hit rate 1.2% among 360,000; in the data active = inhibition above about 30%;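 note: 0% = DMSO wells and 100% = wells lacking the enzyme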
FadD28 binding = inhibitors of Mycobacterium tuberculosis FadD28 bisubstrate binding; FadD28 bisubstrate probe binding, fluorescence polarization; inhibition, % at 12.5 µM; hit rate 0.22% among 360,000; AID 588549; in the data active = inhibition above about 8.5%, passing the limit was not always enough; inconclusive = no clear call, values can overlap the other calls
Mtb FBA confirm = confirmation of M. tuberculosis fructose-bisphosphate aldolase inhibitors; shares compounds with FBA Mtb inh; purified M. tuberculosis FBA, fluorescence read-out; inhibition, % at 1 µM; hit rate 78% among 5,600; AID 651616; in the data active = inhibition above about 27%;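 note: 0% = vehicle wells and 100% = reference inhibitor wells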
GDH-TPI counter-2 = GDH-TPI inhibition counter-screen for FBA inhibitors | hit rate 81% among 5,600 | inhibition, % at 1 µM | GDH-TPI coupled enzyme counterscreen, fluorescence | shares compounds with FBA Mtb inh; in the data active = inhibition above about 10%
BioA inh-2 = Mtb BioA enzyme inhibition; purified BioA enzyme, plate reader, dose response; AID 651679; 310 tested, under 10 active; shares compounds with BioA inh-1; max activity, %;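 note: top concentration of the dilution series was 10 µM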
HepG2 cytotox = HepG2 viability loss; shares compounds with BioA inh-1; HepG2 cytotoxicity, plate reader; max activity, %; 310 tested, under 10 active; AID 651898
3T3 cytotox 5 = cytotoxicity in NIH3T3 cells; shares compounds with BioA inh-1; plate reader; activity change, negative = cytotoxicity, % at 26 µM; 310 tested, under 10 active
The depositor's hits bear a star; i = inactive; ? = inconclusive; nt = no result shown; + = active, no number; [ ] = another dose, or the depositor's remark. Unless noted, the rule behind the calls is not given here.

SMILES | SARS 3CLpro inh | BioA inh-1 | FBA Mtb inh | GDH-TPI counter-1 | FadD28 binding | BioA inh-2 | HepG2 cytotox | 3T3 cytotox 5 | others
CC(Oc1ccc2ccc(=O)oc2c1)C(=O)N1CCOCC1 (configuration not stated) | nt | 66* | 42* | 0 | -3 | -10 | 10 | -9 | Mtb FBA confirm=155*;GDH-TPI counter-2=122*
C[C@H](CO)N1C[C@H](C)[C@@H](CN(C)Cc2ccc3c(c2)OCO3)Oc2ccc(NC(=O)Cn3cnnn3)cc2CC1=O | nt | 48* | nt | nt | nt | 10 | i | -9[23.5 µM]
O=C(c1ccncc1)N1CC[C@@H]2[C@@H](CO)Nc3ccc(Br)cc3[C@@H]21 | nt | 48* | nt | nt | nt | -5 | i | -2
O=C(C[C@@H]1C[C@@H]2c3cc(NC(=O)Cc4ccncc4)ccc3O[C@@H]2[C@@H](CO)O1)NCCN1CCCCC1 | nt | 1 | nt | nt | nt | nt | nt | nt
COc1cc(-c2cc(C(=O)NCc3ccco3)c3ccccc3n2)cc(OC)c1OC | 4 | 1 | -2 | 14 | -3 | nt | nt | nt
COCC#Cc1ccc2c(c1)O[C@@H](CN(C)C(=O)C1CC1)[C@@H](C)CN([C@@H](C)CO)S2(=O)=O | nt | 0 | nt | nt | nt | nt | nt | nt
O=C(C[C@@H]1CC[C@@H]2[C@H](COC[C@@H](O)CN2C(=O)Nc2cccc(Cl)c2)O1)N1CCCCC1 | nt | 6 | nt | nt | nt | nt | nt | nt
Cc1c(C)c2ccc(OCC(=O)NC(Cc3c[nH]c4ccc(O)cc34)C(=O)O)c(C)c2oc1=O (configuration not stated) | 3 | 0 | 4 | 10 | 0 | nt | nt | nt
CCOC(=O)c1ccc2c(c1)nc(SCc1cn3ccsc3n1)n2CC | -1 | 53* | -2 | -3 | -2 | -7 | 11 | -8
COc1ccc(C(=O)N/N=C(\C)c2ccc3c(c2)C2C=CCC2C(c2ccccc2)N3)cc1 (configuration not stated) | 1 | nt | -2 | 26 | -3 | nt | nt | nt
COc1ccc(-c2nc3ccccc3c(=O)[nH]2)cc1 | -2 | -2 | 4 | -4 | 0 | nt | nt | nt
O=C(O)CCS(=O)(=O)c1nc(-c2cccs2)cc(C(F)(F)F)n1 | -5 | 57* | 38* | 31* | -2 | -7 | -9 | -2 | Mtb FBA confirm=196*;GDH-TPI counter-2=128*
C[C@@H]1CN([C@@H](C)CO)C(=O)c2cc(C#Cc3cccnc3)cnc2O[C@H]1CN(C)S(C)(=O)=O | nt | 74* | nt | nt | nt | 6 | i | 1
CC(C)NC(=O)N(C)C[C@H]1OCCCC[C@H](C)Oc2ccc(NC(=O)c3ccccc3)cc2C(=O)N([C@@H](C)CO)C[C@H]1C | nt | 0 | nt | nt | nt | nt | nt | nt
CCCc1c(OCCCOc2ccc(OCC(=O)O)cc2)ccc(C(C)=O)c1O | nt | 79* | 0 | 8 | -6 | -8 | 7 | 2
C[C@@H]1CN([C@H](C)CO)C(=O)c2cc(NC(=O)Cc3ccccc3)ccc2O[C@@H]1CN(C)S(C)(=O)=O | nt | -1 | nt | nt | nt | nt | nt | nt
C[C@@H]1CN([C@@H](C)CO)C(=O)c2cc(-c3ccccc3F)cnc2O[C@H]1CN(C)C(=O)CN(C)C | nt | -2 | nt | nt | nt | nt | nt | nt
CCOC(=O)c1sc(N(C)C)nc1-c1ccccc1 | -3 | -2 | 39* | 14 | 1 | nt | nt | nt | Mtb FBA confirm=136*;GDH-TPI counter-2=97*
CO[C@H]1CN(C)C(=O)c2ccc(NC(C)=O)cc2OC[C@@H](C)N(C(=O)C2CCCCC2)C[C@H]1C | nt | 53* | nt | nt | nt | -3 | i | 3
COc1ccc(Cc2c(-c3ccc(OC)c(OC)c3)nc3ccc(C)cn23)c(C)c1 | nt | 79* | 31* | nt | -8 | 4 | -3 | -1 | Mtb FBA confirm=54*;GDH-TPI counter-2=43*
COc1ccc(NC(=O)C2(C)Cc3c(-c4ccc5c(c4)OCO5)ccnc3O2)cc1 (configuration not stated) | nt | 2 | 36* | 6 | -1 | nt | nt | nt | Mtb FBA confirm=+;GDH-TPI counter-2=+
CC1=CC2=NC(=O)/C(=C\c3cc(C)n(-c4ccccc4F)c3C)C(=N)N2O1 | -1 | 41* | 3 | 14 | -2 | -5 | 44 | -1
